Hit rate of the full screen: of about 300,000 compounds, about 480 (0.16%) were called active.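 How the source made its calls: active means inhibition over 29.93%, a cutoff 3 SD above the screen mean, later confirmed by dose response; inconclusive means inhibition over 29.93% but no dose response follow-up; inactive means inhibition at most 29.93% or unconfirmed.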 The list is a sample of the results. Measured potencies and affinities stand elsewhere.
Test: PhoP-dependent GFP reporter repression – Salmonella Typhimurium, primary screen (AID 1863);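 further: 0% = low Mg2+ inducing control and 100% = high Mg2+ repressing control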
Conditions: S. Typhimurium PhoP-regulated promoter GFP reporter, 4 h; at 50 µM; hits give high values

inhibition, inactive:
O=C(COC(=O)c1ccncc1)NCc1ccccc1 -7.25%
CN(CC(=O)Nc1ccc(OC(F)(F)F)cc1)C1CCCCC1 9.36%
COc1cccc(NC(=O)CN(C)C(=O)c2ccc(-c3ccccc3Cl)o2)c1 -0.25%
COCc1cc(=O)[nH]c(-c2ccccc2)n1 9.5%
COc1ccc(/C=C2/SC(=O)N(CCC(=O)Nc3ccc(C)cc3)C2=O)cc1OC 1.5%
Clc1ccccc1OCCn1ccnc1 21.2%
c1ccc2cc(OCCCn3ccnc3)ccc2c1 -2%
Clc1ccc(OCCn2ccnc2)c(Cl)c1 26.6%
Clc1ccccc1OCCCn1ccnc1 2.45%
COc1ccc(Cc2noc(CN(C)CC3CCN(Cc4ccccc4)CC3)n2)cc1OC 0.81%
N#CCCN(C(=O)CSc1nc2nc(-c3cccs3)cc(C(F)(F)F)c2c(=O)[nH]1)c1ccccc1 -5.71%
CC(C)C(=O)NC(=S)Nc1ccccn1 1.05%
COc1ccc(-c2cc(C(=O)Nc3c(C)n(C)n(-c4ccccc4)c3=O)c3ccccc3n2)cc1 6.3%
O=C(O)CNC(=O)c1ccc(NC(=O)/C(=C/c2cccc([N+](=O)[O-])c2)NC(=O)c2ccco2)cc1 1.55%
COc1cc2nc(Nc3ccc(C)c(Cl)c3)nc(N)c2cc1OC -5.89%
Cc1ccc(Nc2nc(N)c3ccccc3n2)cc1C -7.22%
CCOC(=O)N1CCN(C(=O)c2ccc(C)c(S(=O)(=O)Nc3cccc(C)c3C)c2)CC1 -9.54%
Cc1nc(SC(C(=O)c2ccccc2)c2ccccc2)nc2ccccc12 (configuration not stated) 5.08%
O=Cc1c(N2CCC3(CC2)OCCO3)nc2ccccn2c1=O -5.94%
Cc1cc(N/N=C/c2ccc(O)cc2)c2cccc(C)c2n1 -15.4%
COc1ccc(/C=N/Nc2cc(C)nc3ccc(Br)cc23)cc1 -2.21%
Cc1cc(N/N=C/c2ccc(N(C)C)cc2)c2ccccc2n1 5.73%
COc1cccc2c(N/N=C/c3ccccc3)cc(C)nc12 -2.56%
Cc1ccccc1NC(=O)NC1(C(=O)NCC2CCCO2)CCCCC1 (configuration not stated) -0.07%
CC1CCCC(C)N1/N=C/c1cccc(Br)c1 (configuration not stated) -2.2%
CC1CCCC(C)N1/N=C/c1ccccc1Br (configuration not stated) -3.03%
CC1(C)NC(=O)N(CC(O)CN(c2ccccc2)S(=O)(=O)c2ccccc2)C1=O (configuration not stated) -1.71%

— PubChem BioAssay AID1863 (Southern Research Specialized Biocontainment Screening …, 2009)
